Screening results from PubChem BioAssay.
Compounds with a hit are over-represented: about 11% of the library has one in this group of screens.
HEK293 tox = Cytotoxic Profiling in HEK 293 Cell Line of Diverse Libraries Using Quantitative High-Throughput Screening | Potency, µM (highest dose often 115 µM), actives largely listed as inhibitors | AID 1345083, 2018 | 6.6% of 94,000 active | HEK 293 viability, ATP luminescence (CellTiter-Glo), 48-72 h; also: nearly all actives have a fitted effect of over 60% in size
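Luminescence from cellular ATP, measured with CellTiter-Glo, indicates HEK 293 viability. Cells plated at 250 cells/well are treated with compound for 48 or 72 hr at 37 degree Celsius before reagent addition.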
FLuc inh = Firefly luciferase inhibition profiling of diverse chemical library using quantitative high-throughput screening. Luciferin 4-monooxygenase (Photinus pyralis), P08659. purified P. pyralis luciferase, luminescence, biochemical. Potency, µM (titrated, usually from 115 µM), usual class: inhibitors. 2.5% of 76,000 active; also: nearly all actives have a fitted effect of over 65% in size
Target sequence (P08659 whole entry, looked up): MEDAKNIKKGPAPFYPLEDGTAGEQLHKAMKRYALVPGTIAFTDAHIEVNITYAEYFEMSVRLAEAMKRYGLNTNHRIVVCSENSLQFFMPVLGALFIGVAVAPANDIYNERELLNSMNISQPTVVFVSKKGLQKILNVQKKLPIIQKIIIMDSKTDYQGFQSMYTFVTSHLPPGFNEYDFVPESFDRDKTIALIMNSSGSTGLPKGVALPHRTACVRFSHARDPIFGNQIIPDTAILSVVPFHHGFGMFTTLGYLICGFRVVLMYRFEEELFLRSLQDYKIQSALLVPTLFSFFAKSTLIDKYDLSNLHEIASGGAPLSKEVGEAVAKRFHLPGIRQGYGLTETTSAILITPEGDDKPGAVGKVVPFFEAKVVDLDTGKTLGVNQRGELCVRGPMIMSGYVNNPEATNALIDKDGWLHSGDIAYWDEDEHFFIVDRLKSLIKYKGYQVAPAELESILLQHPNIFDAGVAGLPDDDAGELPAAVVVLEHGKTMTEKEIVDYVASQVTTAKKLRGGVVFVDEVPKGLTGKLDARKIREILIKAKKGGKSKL
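Luminescence read by CCD imager after adding enzyme (10nM final) to wells holding compound, titrated in qHTS. Substrates 10uM each D-luciferin and ATP; buffer 50mM Tris acetate pH 7.5, 10mM Mg acetate, Tween-20, BSA.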
hNpr1 antagonist = Natriuretic polypeptide receptor (hNpr1) antagonism - Primary qHTS; Atrial natriuretic peptide receptor 1 (Homo sapiens), P16066; Potency, µM (top dose mostly 46.3 µM), hits mostly inhibitors; 1.6% of 76,000 active; HEK293 hNpr1 GloSensor cGMP, ANP-stimulated luminescence; calls by dose curve; also: nearly all actives have a fitted effect of over 60% in size
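HEK293 cells stably expressing human Npr1 and cGMP GloSensor pGS-40F, loaded 2 h with 2% GloSensor reagent, given compound 30 min at room temperature. Luminescence read before and 20 min after 0.1 nM hNppA.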
3T3 cytotox = Cytotoxic Profiling in NIH 3T3 Cell Line of Diverse Libraries Using Quantitative High-Throughput Screening. NIH 3T3 viability, CellTiter-Glo ATP luminescence, 48-72 h. Potency, µM (doses to about 96.7 µM), most hits filed as inhibitors. 4.3% of 94,000 active; also: nearly all actives have a fitted effect of over 55% in size
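Viability of NIH 3T3 cells after 48 or 72 hr compound treatment at 37 °C was assessed by CellTiter-Glo, with luminescence imaged following a 10 min room-temperature step.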
Each line names hits and unclear results; the compound was inactive in the other large screens. Unless noted, calls follow the shape of the dose curve; as a rule, active = well fitted curve in the direction sought with a large enough effect; inconclusive = small, poorly fitted or top-dose-only effect, or another doubt; inactive = no such curve, though single readings can be large; an effect the other way counts as inactive or inconclusive.

CC(C)c1noc(-c2cccn3c(CNC(=O)c4ccc(F)cc4Cl)nnc23)n1	none
CCNC(=O)O[C@@H]1CO[C@H]2[C@@H]1OC[C@@H]2NC(=O)Nc1ccc(C(C)C)cc1	none
COc1ccc(CCNC(=O)CC(c2cccc(OC)c2OC)c2c[nH]c3ccccc23)cc1OC (centres undefined)	HEK293 tox inconclusive, 3T3 cytotox inconclusive
Cc1cccc(N2CCN(C(=O)c3ccc4c(c3)N(C)C3CCCCN3C4=O)CC2)c1 (centres undefined)	HEK293 tox 31.6µM, 3T3 cytotox inconclusive
Cn1ncc2c(C(=O)NCc3ccccc3F)cc(-c3ccc(C(F)(F)F)cc3)nc21	HEK293 tox inconclusive (no result: FLuc inh, hNpr1 antagonist)
Cn1nc(C2CCCC2)cc1NC(=O)C(C)(C)C	none (no result: FLuc inh, hNpr1 antagonist)
CCN1C(=O)CCc2cc(NC(=O)c3ccc(OC)cc3C)ccc21	HEK293 tox 71µM, FLuc inh 25µM, 3T3 cytotox inconclusive
O=C(c1cccnc1)N1CCCN(CCn2nc3n(c2=O)CCCC3)CC1	none (no result: FLuc inh, hNpr1 antagonist)
CC(C)CN1C(=O)COC[C@@H]1[C@H](O)c1ccc(NC(=O)c2ccc3c(c2)OCO3)cc1	FLuc inh 63.1µM
COc1cccc(Nc2ncc3c(n2)C(C)(C(=O)N2CCN(c4ccccn4)CC2)CC3)c1 (centres undefined)	HEK293 tox inconclusive
O=C1COCC2(CN(Cc3cc(F)ccc3F)C2)CN1Cc1ccccc1	HEK293 tox 100µM
COc1ccc(-c2ccc3ncc(Nc4ccccc4F)n3n2)cc1OC	HEK293 tox 45µM, 3T3 cytotox 35µM
CCCN(C)c1nccnc1OC1CCN(C(=O)c2ccn[nH]2)C1 (centres undefined)	HEK293 tox inconclusive, FLuc inh 22µM
COc1ccc(NC(=O)C2(C)CN(C)Cc3ccc(NCc4ccccc4)nc32)cn1 (centres undefined)	HEK293 tox 79µM, 3T3 cytotox 79µM
COc1ccnc(-c2nnc3ccc(N(C)c4ccccc4)nn23)c1	HEK293 tox 45µM, 3T3 cytotox 20µM
COc1cccc(C(=O)N2CCC3(CC2)Cc2ccccc2NC3=O)c1	HEK293 tox 45µM, 3T3 cytotox 35µM
CCOC(=O)c1ccc(NC(=O)Cn2c(N3CCc4ccccc4C3)nc(C)cc2=O)cc1	HEK293 tox 32µM, 3T3 cytotox 32µM
CCOc1ccccc1NC(=O)N1CCC(N2CC3CC(C2)[C@H]2CCCC(=O)N2C3)CC1 (some centres undefined)	none
COc1ccc(CN2CCC3(CC(Cc4ccccc4)=NO3)C2)cc1 (centres undefined)	HEK293 tox inconclusive, 3T3 cytotox inconclusive
Cc1cc(C(=O)NCc2c[nH]c3ncccc23)ccc1Cl	HEK293 tox inconclusive, 3T3 cytotox inconclusive
CS(=O)(=O)N1CCN(c2ccc3nnc(C4CC4)n3n2)CC1	none (no result: FLuc inh, hNpr1 antagonist)
COc1ccc(-c2ccc(C(=O)N3CCN(C(=O)C4CC4)CC3)cc2)nn1	none (no result: FLuc inh, hNpr1 antagonist)
N#Cc1cc(CN2CCCC(C(=O)Nc3cccc(-c4ccc(F)cc4)c3)C2)c[nH]1 (centres undefined)	HEK293 tox 25µM, 3T3 cytotox 18µM
COc1cccc(CN2CCOC3(CCN([S+](=O)([O-])c4c(C)noc4C)CC3)C2=O)c1	3T3 cytotox 20µM
CC(C)CN1C(=O)CO[C@H](c2ccc(NC(=O)c3ccc(C(F)(F)F)cc3)cc2)[C@H]1CO	HEK293 tox inconclusive, FLuc inh 45µM, hNpr1 antagonist 13µM, 3T3 cytotox inconclusive
CCCN(CC1CC1)C(=O)CCC1CCN(S(=O)(=O)c2ccccc2)CC1	HEK293 tox inconclusive, 3T3 cytotox inconclusive
O=C(c1ccc(-c2cncnc2)cc1)N1CCC(C(=O)N2CCOCC2)CC1	none (no result: FLuc inh, hNpr1 antagonist)
Cc1ccc(C)c(NC(=O)C2CCN(C(=O)c3ncn4c3COC(c3ccc(F)cc3)C4)CC2)c1 (centres undefined)	FLuc inh 28µM
CN(C)C(=O)NCCNC(=O)c1ccc(-c2cccc(C(F)(F)F)c2)cc1	HEK293 tox 28.2µM, 3T3 cytotox inconclusive (no result: FLuc inh, hNpr1 antagonist)
COc1ccc(NC(=O)Cn2cccc2-c2nc(-c3ccccc3)no2)c(OC)c1	HEK293 tox inconclusive, 3T3 cytotox inconclusive
CNC(=O)c1cc(C)nc2onc(C3CCCN3C(=O)c3ccccc3)c12 (centres undefined)	none (no result: FLuc inh, hNpr1 antagonist)
Cn1ncc2c(C(=O)Nc3ccccc3F)cc(-c3ccc(C(F)(F)F)cc3)nc21	HEK293 tox inconclusive, 3T3 cytotox 35µM (no result: FLuc inh, hNpr1 antagonist)
Cc1noc2c(NC3CCN(C)CC3)cc(-c3ccc(F)cc3)nc12	HEK293 tox 63.1µM, 3T3 cytotox 10µM
Cn1ncc2c(C(=O)NCc3ccccc3)cc(-c3cccnc3)nc21	HEK293 tox 40µM, 3T3 cytotox inconclusive (no result: FLuc inh, hNpr1 antagonist)
Cn1ncc2c(C(=O)NCc3ccccc3)cc(-c3cccc(F)c3)nc21	HEK293 tox 40µM, 3T3 cytotox inconclusive (no result: FLuc inh, hNpr1 antagonist)
CN1CCN(C(=O)c2nc3sccn3c2-c2ccc(C(F)(F)F)cc2)CC1	none (no result: FLuc inh, hNpr1 antagonist)
Cc1nnc2ccc(N3CCCN(C(=O)c4cccc(C(F)(F)F)c4)CC3)nn12	3T3 cytotox inconclusive (no result: FLuc inh, hNpr1 antagonist)
O=C(Nc1cccc(C(F)(F)F)c1)O[C@@H]1CO[C@H]2[C@@H]1OC[C@@H]2n1nnnc1SC1CCCC1	HEK293 tox inconclusive, hNpr1 antagonist inconclusive, 3T3 cytotox 39.8µM
Cn1ncc2c(C(=O)NCc3ccc(C(F)(F)F)cc3)cc(-c3ccccc3F)nc21	HEK293 tox 32µM, 3T3 cytotox inconclusive (no result: FLuc inh, hNpr1 antagonist)
C#CCNC(=O)c1cc(-c2ccc(C(F)(F)F)cc2)nc2c1cnn2C	HEK293 tox 25.1µM, 3T3 cytotox inconclusive (no result: FLuc inh, hNpr1 antagonist)
CNC(=O)c1cc(C)nc2onc(C3CCN(C(=O)NC(C)C)CC3)c12	none (no result: FLuc inh, hNpr1 antagonist)
CC(C)CCNC(=O)c1cnc2n1CCN(Cc1ccc(C(C)C)cc1)CC2	HEK293 tox 56µM, hNpr1 antagonist inconclusive, 3T3 cytotox inconclusive
COc1ccc(C(=O)N2CCC(Oc3ccc(-c4noc(-c5ccccc5)n4)cc3)C2)cn1 (centres undefined)	FLuc inh inconclusive, hNpr1 antagonist 11µM
OCCNc1ncnc2ccc(-c3cccc(O)c3)cc12	3T3 cytotox inconclusive
O=C(c1cccc(F)c1)N1CCN(C(=O)c2nnn3c2COC(c2ccc(F)cc2)C3)CC1 (centres undefined)	HEK293 tox inconclusive, hNpr1 antagonist inconclusive
